Assay outcomes: PubChem BioAssay, National Center for Advancing Translational Sciences (NCATS)
Coupling enz: counter-screen for Giardia aldolase inhibitors: coupling enzyme system; coupling enzyme system counterscreen, AmpLite Red fluorescence; activity change, negative = inhibition, % at 58.2 µM, hits read low; hit rate 0.67% among 290,000; AID 2472; in the data active = activity change below about -30%
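Coupling enzymes only (glyceraldehyde-3-phosphate) + compound, at 57.5 uM final, 10 min RT; add substrate/coupling/AmpLite Red mix, 20 min RT; fluorescence ex 525/em 598 nm. Actives flag coupling-system interference.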
ALDH1A1 inh: blocks purified human ALDH1A1 activity. hit rate 7.3% among 220,000. P00352. Purified ALDH1A1, NADH fluorescence, propionaldehyde substrate. Potency, µM (top dose mostly 75.3 µM), for inactives: at the top dose activity, negative = inhibition, hits mostly inhibitors;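 note: potency is the fitted concentration of half-maximal effect; plate controls were no enzyme wells and a reference inhibitor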
NPSR antag: antagonists of human neuropeptide S receptor cAMP signaling | Q6W5P4 | CHO-NPSR cells, cAMP TR-FRET, antagonist mode | Potency, µM (series often up to 38.3 µM), for the others: at the highest dose activity change, negative = inhibition, usual class: inhibitors | hit rate 1% among 220,000; active = well fitted curve in the direction sought with a large enough effect; inconclusive = small, poorly fitted or top-dose-only effect, or another doubt; inactive = no such curve, though single readings can be large; an effect the other way counts as inactive or inconclusive; note: potency is the fitted concentration of half-maximal effect; nearly all actives have a fitted effect of over 50% in size
JMJD2E inh: blocks human JMJD2E demethylase activity | Potency, µM (highest dose often 57.1 µM), for the others: at the highest dose activity change, negative = inhibition, usual class: inhibitors | hit rate 1.6% among 230,000 | JMJD2E catalytic domain, FDH-coupled NADH fluorescence (FDH is formaldehyde dehydrogenase);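 note: potency is the fitted concentration of half-maximal effect; 0% = wells with enzyme and -100% = buffer wells without enzyme; nearly all actives have a fitted effect of over 50% in size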
Target sequence (B2RXH2 1-337 limits assumed): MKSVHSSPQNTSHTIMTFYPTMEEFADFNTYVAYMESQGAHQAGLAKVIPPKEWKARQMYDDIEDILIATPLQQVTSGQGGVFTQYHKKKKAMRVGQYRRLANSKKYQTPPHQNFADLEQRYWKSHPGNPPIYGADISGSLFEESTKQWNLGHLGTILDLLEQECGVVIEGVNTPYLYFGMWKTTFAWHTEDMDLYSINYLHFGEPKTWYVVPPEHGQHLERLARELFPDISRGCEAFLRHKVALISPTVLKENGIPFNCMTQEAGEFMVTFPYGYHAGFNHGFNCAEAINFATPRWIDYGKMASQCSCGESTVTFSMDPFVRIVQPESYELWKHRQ
Sfp inh: Sfp phosphopantetheinyl transferase inhibition | Biochemical Sfp PPTase activity, qHTS | Potency, µM, for the others: largest response in the series, negative = inhibition, most hits filed as inhibitors | hit rate 3.5% among 310,000 | AID 1490; active = well fitted curve in the direction sought with a large enough effect; inconclusive = small, poorly fitted or top-dose-only effect, or another doubt; inactive = no such curve, though single readings can be large; an effect the other way counts as inactive or inconclusive;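 note: the enzyme is Sfp with the accession as filed and its product quenches rhodamine fluorescence; potency is the fitted concentration of half-maximal effect; 0% = enzyme reaction without inhibitor and -100% = no enzyme wells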
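Reaction rates are the 30-min fluorescence difference (ex 525, em 598 nm) in wells containing 15 nM Sfp, 5 uM rhodamine-CoA and 12.5 uM BHQ-2-YbbR at pH 7.6 with 10 mM MgCl2.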
GoLoco inh red: RGS12 GoLoco-Gai1 interaction inhibition | Potency, µM (doses to about 61.6 µM), inactives show at the highest dose activity, negative = inhibition, hits mostly inhibitors | hit rate 0.44% among 230,000 | AID 880 | Gai1:RGS12 GoLoco peptide FP, rhodamine, 10 min | P63096; active = well fitted inhibition curve with a large enough effect, not every such curve was filed as active; inactive = no such curve, though single readings can be large or run the other way; note: potency is the fitted concentration of half-maximal effect; nearly all actives have a fitted effect of over 30% in size
Target sequence (P63096 whole entry, looked up): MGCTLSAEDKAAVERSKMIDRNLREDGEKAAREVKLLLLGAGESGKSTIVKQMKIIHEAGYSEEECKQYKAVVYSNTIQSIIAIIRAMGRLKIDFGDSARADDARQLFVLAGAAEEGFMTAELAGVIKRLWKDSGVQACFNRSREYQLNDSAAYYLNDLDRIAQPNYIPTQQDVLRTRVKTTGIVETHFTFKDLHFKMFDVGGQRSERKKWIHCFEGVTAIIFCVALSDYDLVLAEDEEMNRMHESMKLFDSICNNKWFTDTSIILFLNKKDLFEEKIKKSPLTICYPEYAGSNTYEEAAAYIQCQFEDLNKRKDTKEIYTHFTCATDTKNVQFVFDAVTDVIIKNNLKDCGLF
An asterisk follows results filed as active; ? = inconclusive; . = not tested or not shown; [ ] = another dose, or the depositor's remark. The list is not random: actives were taken first. Their share in the collection is about 8.5%. Unless noted, calls come from the whole dose curve; as a rule, active = well fitted inhibition curve with a large enough effect (not every such curve was filed as active); inconclusive = small, poorly fitted or top-dose-only effect, or another doubt; inactive = no such curve, though single readings can be large or run the other way. Unless noted, % is set by controls: 0 for no effect and ±100 for the full control effect.

SMILES	Coupling enz	ALDH1A1 inh	NPSR antag	JMJD2E inh	Sfp inh	GoLoco inh red
Cc1ccc2c(c1)C(=O)C(=O)N2CC(=O)Nc1ccc(N2CCOCC2)cc1	8.1	8.91µM*	-4.7%	6.5%	9.6%	-0.5%
CN(C(=O)c1ccoc1)c1ccccc1I	7.1	.	.	.	-1.2%	.
O=C(CCNS(=O)(=O)c1cccs1)N1CCN(c2cccc(Cl)c2)CC1	3.4	.	.	.	-4.6%	.
Cc1ccc(Nc2nc(CSc3nnnn3-c3ccccc3)cs2)cc1	2.8	8.91µM*	-26.3%[46.1 µM]	-1.6%	-9.3%	4.3%
CCCCn1c(NC(=O)c2ccccc2Cl)c(C#N)c2nc3ccccc3nc21	-25.6	?	10µM*	?	6.9%	4.9%
COc1ccc(NC(=S)N(CCc2nc3cc(C)c(C)cc3[nH]2)Cc2cccnc2)cc1	-0.5	12.6µM*	-20.7%[46.1 µM]	15.3%	-14.2%	20.8%
COc1ccc(/C=C2\SC(c3ccc(C)cc3)=NC2=O)cc1OC	-1.0	?	-14.9%[46.1 µM]	-17.8%	?	103.3%
Fc1cccc(Cl)c1CNc1ccc(N2CCCC2)cc1	-17.3	?	-31.1%	11.2µM*	?	-13.5%
O=C(NCC1CC1)c1ccc(Nc2nc3ccc(Br)cc3[nH]2)cc1	-2.2	?	-18.0%[46.1 µM]	?	31.6µM*	-37.0%
CNC(=O)CSc1nc2cccnc2n1-c1ccc(F)cc1	5.5	.	.	.	6.8%	.
CCN1C(=O)/C(=C\c2nc3ccccc3c(=O)n2CC)c2ccccc21	0.7	14.1µM*	-48.5%	?	-8.7%	5.5%
CC1CCCN(C(=O)CN2C(=O)CSc3ccc(S(=O)(=O)N4CCOCC4)cc32)C1 (stereo not drawn)	-2.0	.	.	.	1.5%	.
CC(NC(=O)CCN1C(=O)c2ccccc2C1=O)c1ccccc1 (stereo not drawn)	0.9	.	.	.	9.8%	.
CCOC(=O)c1cnc2c(OC)cccc2c1N1CCN(c2ccccc2OC)CC1	-5.1	4.5%	?	?	79.4µM*	.
CCOCCOC(=O)COc1ccc2c(-c3ccccc3)cc(=O)oc2c1	2.6	17.8µM*	5.3%	1.4%	6.5%	-1.1%
CCc1nnc(NC(=O)c2nc(S(=O)(=O)Cc3cccc(C)c3)ncc2Cl)s1	4.7	.	.	.	56.2µM*	.
Cc1sc2nc(CN3CCOCC3)nc(N3CCOCC3)c2c1C	-8.2	14.1µM*	-3.7%[46.1 µM]	?	?	-0.4%
COc1c(OC(C)=O)ccc(/C=C/c2ccc3cccc(OC)c3n2)c1[N+](=O)[O-]	-0.5	?	1.1%	-7.5%	-3.3%	-3.2%
Cc1cnc(C(=O)Nc2ccccc2-n2cccc2)cn1	0.0	15.8µM*	-12.2%[46.1 µM]	-1.4%	44.7µM*	6.4%
CC(C)(C)c1ccc(C(=O)NCCCNC(=O)c2ccccn2)cc1	-0.4	.	.	.	5.0%	.
COc1ccc(NC(=O)/C(Cl)=C(/Cl)S(=O)(=O)Cc2ccccc2)cn1	0.4	1.26µM*	5.01µM*	6.7%	-14.1%	0.5%
Cc1ncc(CO)c(/C=N/NC(=O)c2ccc(Br)cc2)c1O	1.4	?	-2.6%	?	25.3%	6.4%
O=C(N/N=C(\Cc1ncc[nH]1)c1ccccc1)c1cccnc1	-4.2	5.2%	8.2%	-3.2%	0.6%	6.7%
N#Cc1cccc(-c2nc3cnc(N4CCOCC4)nc3n(C3CC3)c2=O)c1	3.1	?	.	.	14.2%	3.16µM*
N#CC1=C(SCc2ccccc2)NC(=O)CC1c1ccccc1 (stereo not drawn)	0.8	?	-7.2%	4.4%	-5.5%	0.2%
SMILES	Coupling enz	ALDH1A1 inh	NPSR antag	JMJD2E inh	Sfp inh	GoLoco inh red
O=C(c1ccc(Br)c([N+](=O)[O-])c1)N1CCN(Cc2ccccc2)CC1	-1.8	.	.	.	14.9%	.
Cc1ccc(S(=O)(=O)NCCC(=O)NC2CC2)cc1	.	.	.	.	5.9%	.
Cc1cc(C)n2nc(CNS(=O)(=O)c3ccc(F)c(C)c3)nc2n1	1.3	.	.	.	7.0%	.
COc1ccccc1NC(=S)N(Cc1ccco1)Cc1cc2ccc(C)c(C)c2[nH]c1=O	0.2	?	8.4%	-16.5%	50.1µM*	5.7%
O=C(c1cc(-c2ccco2)nn1-c1cccc(Cl)c1)N1CCCCC1	-0.1	3.55µM*	?	?	8.91µM*	18.3%
COc1ccc(CCN2C(=O)CC(Sc3ncccc3C(=O)O)C2=O)cc1OC (stereo not drawn)	6.4	3.55µM*	-1.1%[46.1 µM]	3.4%	-0.3%	-5.0%
COc1ccc(CNC(=O)Nc2cccs2)cc1OC	0.9	?	-9.0%[46.1 µM]	7.0%	25.1µM*	19.5%
O=C(NC1CCCC1)c1sc(=S)n2c1[nH]c(=O)c1ccccc12	2.4	?	10.6%[46.1 µM]	2.4%	-24.0%	0.9%
COc1ccc(Cl)cc1NS(=O)(=O)c1ccc(OC)c(OC)c1	-3.4	12.6µM*	-4.2%[46.1 µM]	-1.0%	11.6%	4.5%
CCCCc1cc(=O)oc2cc(C)cc(O)c12	-0.8	8.91µM*	-3.4%[46.1 µM]	-1.4%	14.1%	4.7%
COc1ccc(-c2nc3c(c4c2C[C@H](c2ccccc2)OC4)CN(C(=O)C2CCCCC2)CC3)c(C)c1	-0.3	?	.	-2.1%[11.4 µM]	18.5%	4.7%[14.2 µM]
CN=c1scc(-c2ccccc2F)n1/N=C/c1ccc(O)c(O)c1O	-47.2*	5.62µM*	-27.6%	10µM*	3.16µM*	41.9%
Cc1ccc(S(=O)(=O)CCN2CCN(c3ccccn3)CC2)cc1	-2.7	12.6µM*	-24.6%	5.6%	15.7%	3.4%
c1ccc(CN2CCC3(CC2)Nc2ccccc2CO3)cc1	1.2	-3.2%	-2.4%[46.1 µM]	1.4%	8.2%	-1.0%
Nc1cnccc1C(=O)O	-50.5*	?	7.1%	0.631µM*	25.1µM*	-76.8%
FC(F)Oc1ccc(/C=N/n2c(Cc3ccc(Br)cc3)n[nH]c2=S)cc1	-0.9	.	.	.	17.8µM*	.
CC[n+]1c(/C=C/c2ccc(N(C)C)cc2)ccc2ccccc21	-2.3	?	5.01µM*	-2.6%	-28.3%	287.5%
CCOC(=O)c1c(C)[nH]c(C)c1S(=O)(=O)NCc1ccc(OCC)cc1	-1.9	.	.	.	9.9%	.
O=C(Cn1[nH]c(=O)c2ccccc2c1=O)Nc1ccc(-c2nnc3n2CCCCC3)cc1	2.7	14.1µM*	2.3%[46.1 µM]	1.9%	7.0%	12.8%
Cc1ccc(-c2nnn(CC(=O)N(CC(=O)NCc3ccccc3)c3cccc(C)c3C)n2)o1	0.4	10µM*	?	-1.3%	25.1µM*	-5.0%
CCOC(=O)c1sc(-c2ccccc2)cc1N	-2.5	?	-1.4%[46.1 µM]	?	-7.0%	14.1%
Cc1ccc2cc(CCNS(=O)(=O)c3ccc(Br)cc3)c(=O)[nH]c2c1C	1.7	.	.	.	-1.2%	.
CCC(NC(=S)NCc1ccc(F)cc1)c1ccccc1 (stereo not drawn)	0.5	.	.	.	17.9%	.
COc1cccc(C2C(C(C)=O)=C(O)C(=O)N2Cc2ccco2)c1 (stereo not drawn)	-3.6	-1.5%	-13.1%[46.1 µM]	-6.5%	-18.5%	5.6%
